The source of these data is PubChem BioAssay (NCATS).

Records with an inconclusive call do not appear. Values without a mark were called inactive. Calls of active or inactive are those of the source. The call rests on the fitted dose curve; in most records, active means well fitted cell-killing curve with a large enough effect; inconclusive means small, poorly fitted or top-dose-only effect, or effect the other way; inactive means no such curve, though single readings can be large or run the other way.
Potency means the concentration at half of the fitted maximal effect.

A short description of one assay: Quantitative High-Throughput drug screen in 47 multiple myeloma cell lines against the NCATS MIPE library collection: UTMC2_PLB cell viability assay (AID 1919868). Further: nearly all actives have a fitted effect of over 55% in size.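 On viability (% of DMSO control): 100% = DMSO-only wells and 0% = media-only wells without cells.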 The note with it: CellTiter-Glo ATP luminescence, 48 h; series mostly up to 45.8 µM; viability (% of DMSO control): at the top concentration. The procedure, abridged: (§1)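 Inhibition of viability over 48 h was scored by ATP content (CellTiter-Glo) in 500-cell wells. Zero and full viability were defined by media-only and DMSO-only wells.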
Background: In ATP-based viability assays light output follows the ATP content of the culture.
For `CN1CCC(=C2c3ccccc3C=Cc3ccccc32)CC1`, the Potency is 13.2 µM (active).

As for `CN(C)CCCN1c2ccccc2CCc2ccc(Cl)cc21`, the Potency was 0.833 µM (active).

With `CC(C)(Oc1ccc(C2CC2(Cl)Cl)cc1)C(=O)O` (stereo not drawn), the “viability (% of DMSO control)” value is 234% [at 92.2 µM].

With `COc1cc2nc(N3CCN(C(=O)c4ccco4)CC3)nc(N)c2cc1OC`, the Potency is 11.8 µM (active).

Turning to `CN(C)C(=O)C(CCN1CCC(O)(c2ccc(Cl)cc2)CC1)(c1ccccc1)c1ccccc1`, the Potency was 18.7 µM (active).

As for `CC#C[C@]1(O)CC[C@H]2[C@@H]3CCC4=CC(=O)CCC4=C3[C@@H](c3ccc(N(C)C)cc3)C[C@@]21C`, the Potency is 0.418 µM (active).

In the case of `NC(=O)NO`, the Potency is 1.66 µM (active).

Regarding `Cn1c(=O)c2c(ncn2C)n(C)c1=O`, the “viability (% of DMSO control)” value is 171%.

Regarding `CC[C@@]1(O)C(=O)OCc2c1cc1n(c2=O)Cc2cc3c(CN(C)C)c(O)ccc3nc2-1`, the Potency was 0.0526 µM (active).

As to `O=C(Nc1ccc([N+](=O)[O-])cc1Cl)c1cc(Cl)ccc1O`, the Potency is 1.05 µM (active).

Consider `Cc1cc(C(C)(C)C)cc(C)c1CC1=NCCN1`, for which the “viability (% of DMSO control)” value was 133%.

On to `O=c1[nH]cc(F)c(=O)[nH]1`, for which the “viability (% of DMSO control)” value was 173%.

With `CN(Cc1cnc2nc(N)nc(N)c2n1)c1ccc(C(=O)N[C@@H](CCC(=O)O)C(=O)O)cc1`, the Potency is 0.166 µM (active).

Regarding `OCCN(CCO)c1nc(N2CCCCC2)c2nc(N(CCO)CCO)nc(N3CCCCC3)c2n1`, the Potency was 20.9 µM (active).

On to `CN1CCC(=C2c3ccccc3CC(=O)c3sccc32)CC1`, for which the Potency is 10.5 µM (active).

Turning to `NC12CC3CC(CC(C3)C1)C2`, the Potency was 8.33 µM (active).

Consider `CC[N+](CC)(CC)CCOc1cccc(OCC[N+](CC)(CC)CC)c1OCC[N+](CC)(CC)CC`, for which the “viability (% of DMSO control)” value is 87.1%.

In the case of `CS(=O)(=O)CCNCc1ccc(-c2ccc3ncnc(Nc4ccc(OCc5cccc(F)c5)c(Cl)c4)c3c2)o1`, the Potency is 1.18 µM (active).

On to `CCN1CCCC1CNC(=O)c1cc(S(=O)(=O)CC)c(N)cc1OC` (stereo not drawn), for which the “viability (% of DMSO control)” value was 252%.

Regarding `CN1CCN(CCCN2c3ccccc3Sc3ccc(Cl)cc32)CC1`, the Potency is 23.5 µM (active).

Another assay is described as follows: Quantitative High-Throughput drug screen in 47 multiple myeloma cell lines against the NCATS MIPE library collection: PE2_PLB cell viability assay (AID 1919869). Further: nearly all actives have a fitted effect of over 35% in size.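 On viability (% of control): 100% = DMSO-only wells and 0% = cell-free media-only wells.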 The following applies: PE2_PLB myeloma cells viability, ATP luminescence, 48 h; series mostly up to 45.8 µM; viability (% of control): at the top concentration. The procedure, abridged:
as §1
For the compound `CN1CCC(=C2c3ccccc3C=Cc3ccccc32)CC1`, the Potency is 23.5 µM (active).

For `CN(C)CCCN1c2ccccc2CCc2ccc(Cl)cc21`, the Potency is 2.64 µM (active).

For `COc1cc2nc(N3CCN(C(=O)C4COc5ccccc5O4)CC3)nc(N)c2cc1OC` (stereo not drawn), the Potency was 18.7 µM (active).

Turning to `Cc1cc(C(C)(C)C)c(O)c(C)c1CC1=NCCN1`, the “viability (% of control)” value was 116%.

As to `COc1cc2nc(N(C)CCCNC(=O)C3CCCO3)nc(N)c2cc1OC` (stereo not drawn), the “viability (% of control)” value was 85.7%.

Turning to `CC(C)(Oc1ccc(C2CC2(Cl)Cl)cc1)C(=O)O` (stereo not drawn), the “viability (% of control)” value is 128% [at 92.2 µM].

On to `COc1cc2nc(N3CCN(C(=O)c4ccco4)CC3)nc(N)c2cc1OC`, for which the Potency is 10.5 µM (active).

Take `CN(C)C(=O)C(CCN1CCC(O)(c2ccc(Cl)cc2)CC1)(c1ccccc1)c1ccccc1`: the Potency is 26.4 µM (active).

`COc1ccc2[nH]cc(CCNC(C)=O)c2c1`: the “viability (% of control)” value was 117%.

`CC#C[C@]1(O)CC[C@H]2[C@@H]3CCC4=CC(=O)CCC4=C3[C@@H](c3ccc(N(C)C)cc3)C[C@@]21C`: the Potency was 0.833 µM (active).

Take `NC(=O)NO`: the Potency was 3.32 µM (active).

In the case of `Cn1c(=O)c2c(ncn2C)n(C)c1=O`, the “viability (% of control)” value is 106%.

Turning to `CC[C@@]1(O)C(=O)OCc2c1cc1n(c2=O)Cc2cc3c(CN(C)C)c(O)ccc3nc2-1`, the Potency is 0.662 µM (active).

In the case of `CN(C)C(=N)N=C(N)N`, the “viability (% of control)” value is 108%.

Turning to `Cn1c(=O)c2[nH]cnc2n(C)c1=O`, the “viability (% of control)” value was 114%.

On to `CC(C(=O)O)c1cccc(C(=O)c2ccccc2)c1` (stereo not drawn), for which the Potency is 23.5 µM (active).

For the compound `O=C(Nc1ccc([N+](=O)[O-])cc1Cl)c1cc(Cl)ccc1O`, the Potency was 0.526 µM (active).

With `O=c1[nH]cc(F)c(=O)[nH]1`, the “viability (% of control)” value was 107%.

For the compound `CN(Cc1cnc2nc(N)nc(N)c2n1)c1ccc(C(=O)N[C@@H](CCC(=O)O)C(=O)O)cc1`, the Potency is 0.187 µM (active).

As for `O=C1c2c(O)ccc(O)c2C(=O)c2c(NCCNCCO)ccc(NCCNCCO)c21`, the Potency is 0.166 µM (active).

As for `CN1CCC(=C2c3ccccc3CC(=O)c3sccc32)CC1`, the Potency was 11.8 µM (active).

With `COc1ccccc1OCC(O)CN1CCN(CC(=O)Nc2c(C)cccc2C)CC1` (stereo not drawn), the “viability (% of control)” value is 114%.

For the compound `Nc1nc2c(ncn2COC(CO)CO)c(=O)[nH]1`, the Potency was 23.5 µM (active).

Consider `CC(C)NCC(O)c1ccc(O)c(O)c1` (stereo not drawn), for which the Potency is 1.48 µM (active).

For the compound `NC12CC3CC(CC(C3)C1)C2`, the “viability (% of control)” value is 83.6%.

`CCC1(c2ccccc2)C(=O)NCNC1=O`: the Potency is 2.96 µM (active).

For `CC[N+](CC)(CC)CCOc1cccc(OCC[N+](CC)(CC)CC)c1OCC[N+](CC)(CC)CC`, the “viability (% of control)” value is 85.8%.

Consider `CS(=O)(=O)CCNCc1ccc(-c2ccc3ncnc(Nc4ccc(OCc5cccc(F)c5)c(Cl)c4)c3c2)o1`, for which the Potency was 1.66 µM (active).

On to `CN1C(C(=O)Nc2ccccn2)=C(O)c2ccccc2S1(=O)=O`, for which the “viability (% of control)” value was 121%.

With `CCN1CCCC1CNC(=O)c1cc(S(=O)(=O)CC)c(N)cc1OC` (stereo not drawn), the “viability (% of control)” value is 131%.

Consider `CN1CCN(CCCN2c3ccccc3Sc3ccc(Cl)cc32)CC1`, for which the Potency is 23.5 µM (active).

A further assay in a line: Quantitative High-Throughput drug screen in 47 multiple myeloma cell lines against the NCATS MIPE library collection: PCM6_Riken cell viability assay (AID 1919870). Further: nearly all actives have a fitted effect of over 30% in size.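 On viability (% of control): 100% = DMSO-only wells and 0% = media-only wells.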 The note with it: CellTiter-Glo ATP, 48 h; series mostly up to 45.8 µM; viability (% of control): at the top concentration. The procedure, abridged:
as §1
In the case of `CN1CCC(=C2c3ccccc3C=Cc3ccccc32)CC1`, the Potency is 18.7 µM (active).

Consider `CN(C)CCCN1c2ccccc2CCc2ccc(Cl)cc21`, for which the Potency is 0.469 µM (active).

As for `COc1cc2nc(N3CCN(C(=O)C4COc5ccccc5O4)CC3)nc(N)c2cc1OC` (stereo not drawn), the Potency is 20.9 µM (active).

Regarding `Cc1cc(C(C)(C)C)c(O)c(C)c1CC1=NCCN1`, the “viability (% of control)” value is 108%.

`COc1cc2nc(N(C)CCCNC(=O)C3CCCO3)nc(N)c2cc1OC` (stereo not drawn): the “viability (% of control)” value was 92.8%.

For the compound `COc1cc2nc(N3CCN(C(=O)c4ccco4)CC3)nc(N)c2cc1OC`, the Potency was 7.43 µM (active).

As to `CN(C)C(=O)C(CCN1CCC(O)(c2ccc(Cl)cc2)CC1)(c1ccccc1)c1ccccc1`, the Potency is 20.9 µM (active).

In the case of `CC#C[C@]1(O)CC[C@H]2[C@@H]3CCC4=CC(=O)CCC4=C3[C@@H](c3ccc(N(C)C)cc3)C[C@@]21C`, the Potency is 0.743 µM (active).

For `NC(=O)NO`, the Potency is 2.35 µM (active).

As for `Cn1c(=O)c2c(ncn2C)n(C)c1=O`, the “viability (% of control)” value is 114%.

`CC[C@@]1(O)C(=O)OCc2c1cc1n(c2=O)Cc2cc3c(CN(C)C)c(O)ccc3nc2-1`: the Potency was 1.66 µM (active).

With `Cn1c(=O)c2[nH]cnc2n(C)c1=O`, the “viability (% of control)” value was 92.8%.

Regarding `CC(C(=O)O)c1cccc(C(=O)c2ccccc2)c1` (stereo not drawn), the Potency was 16.6 µM (active).

For the compound `O=C(Nc1ccc([N+](=O)[O-])cc1Cl)c1cc(Cl)ccc1O`, the Potency is 1.32 µM (active).

Consider `O=c1[nH]cc(F)c(=O)[nH]1`, for which the Potency was 10.5 µM (active).

In the case of `CN(Cc1cnc2nc(N)nc(N)c2n1)c1ccc(C(=O)N[C@@H](CCC(=O)O)C(=O)O)cc1`, the Potency is 0.105 µM (active).

Turning to `O=C1c2c(O)ccc(O)c2C(=O)c2c(NCCNCCO)ccc(NCCNCCO)c21`, the Potency is 0.935 µM (active).

Take `CN1CCC(=C2c3ccccc3CC(=O)c3sccc32)CC1`: the Potency is 14.8 µM (active).

In the case of `Nc1nc2c(ncn2COC(CO)CO)c(=O)[nH]1`, the Potency is 23.5 µM (active).

`CC(C)NCC(O)c1ccc(O)c(O)c1` (stereo not drawn): the Potency was 1.18 µM (active).

For `NC12CC3CC(CC(C3)C1)C2`, the Potency was 3.32 µM (active).

Turning to `CCC1(c2ccccc2)C(=O)NCNC1=O`, the Potency is 3.72 µM (active).

For `CC[N+](CC)(CC)CCOc1cccc(OCC[N+](CC)(CC)CC)c1OCC[N+](CC)(CC)CC`, the “viability (% of control)” value is 113%.

Consider `CS(=O)(=O)CCNCc1ccc(-c2ccc3ncnc(Nc4ccc(OCc5cccc(F)c5)c(Cl)c4)c3c2)o1`, for which the Potency is 1.18 µM (active).

Regarding `CN1C(C(=O)Nc2ccccn2)=C(O)c2ccccc2S1(=O)=O`, the “viability (% of control)” value is 108%.

As to `CCN1CCCC1CNC(=O)c1cc(S(=O)(=O)CC)c(N)cc1OC` (stereo not drawn), the “viability (% of control)” value is 135%.

In the case of `CN1CCN(CCCN2c3ccccc3Sc3ccc(Cl)cc32)CC1`, the Potency was 8.33 µM (active).
